Reference: PubChem BioAssay AID602358 (National Center for Advancing Translational Sciences (NCATS), 2012)
Results filed as inconclusive are left out. Active and inactive are the calls of the source. Calls come from the whole dose curve; as a rule, active = well fitted inhibition curve with a large enough effect; inconclusive = small, poorly fitted or top-dose-only effect; inactive = flat fitted curve, though single readings scatter.

Biological target: Luciferin 4-monooxygenase (Photinus pyralis) (UniProt P08659)
Sequence (P08659 whole entry, looked up): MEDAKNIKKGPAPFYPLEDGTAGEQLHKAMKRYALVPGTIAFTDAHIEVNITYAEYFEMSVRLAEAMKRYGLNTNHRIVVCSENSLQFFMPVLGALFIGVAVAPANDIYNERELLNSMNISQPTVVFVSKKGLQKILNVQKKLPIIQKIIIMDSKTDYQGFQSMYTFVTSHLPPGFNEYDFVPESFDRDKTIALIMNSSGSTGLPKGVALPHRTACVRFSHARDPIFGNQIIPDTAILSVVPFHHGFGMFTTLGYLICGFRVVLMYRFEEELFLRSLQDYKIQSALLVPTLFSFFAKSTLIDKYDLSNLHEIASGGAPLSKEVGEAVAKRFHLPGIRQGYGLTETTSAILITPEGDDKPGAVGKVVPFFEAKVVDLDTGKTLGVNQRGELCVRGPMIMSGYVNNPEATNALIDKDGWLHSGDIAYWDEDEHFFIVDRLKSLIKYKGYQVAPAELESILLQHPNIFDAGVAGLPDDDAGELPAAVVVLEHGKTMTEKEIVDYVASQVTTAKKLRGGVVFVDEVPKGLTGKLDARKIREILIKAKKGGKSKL
Assay: FLuc inhibitory activity for the follow-up compounds in a biochemical assay with Km concentrations of substrate and 500microM CoASH
Settings: purified FLuc, Km substrates + 500 uM CoASH, luminescence; series mostly up to 57.5 µM
In short: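 Twelve-point compound titrations (final ~60uM to 0.3nM) added to substrate mix of 10uM luciferin, 10uM ATP, 500 uM CoASH at pH 7.5, then 10nM firefly luciferase enzyme. Light output imaged directly.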

Structure (SMILES)	Potency
O=C(O)c1ccc(NC(=O)c2ccccc2NC(=O)c2ccccc2Cl)cc1	16.3 µM (active)
CC(C)C(=O)Nc1cccc(C(=O)Nc2ccccc2C(=O)O)c1	7.3 µM (active)
CCOc1ccc(C(=O)Nc2cccc(C(=O)O)c2)cc1Cl	0.919 µM (active)
Nc1ccc(-c2nc3ccc(C(=O)O)cc3s2)cc1	0.146 µM (active)
CC(C)CC(=O)Nc1cccc(C(=O)Nc2ccccc2C(=O)O)c1	13 µM (active)
